Laboratory results: PubChem BioAssay AID1159580 (chemical genetic matrix, 2015)
Screen size: about 5,500 compounds; about 2,000 (36%) were called active. Another 18% or so got no clear call; they are omitted. Rule as the data show it: active = normalized growth mostly below about 0.91 (no sharp cut-off); inconclusive = no clear call, values can overlap the other calls; inactive = mostly above about 0.92. The list shows a part of the results.

Test: chemical genetic growth profiling, strain panel (AID 1159580);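 also: tested at 20 µM; growth read once vehicle control cultures reached saturation at 30 °C; 1 = growth at the plate median or of vehicle wells; lower values mean less growth of the strain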
Settings: S. cerevisiae deletion strains, growth OD

Measured: normalized growth

CC(=O)NCCCCCC(=O)O
inactive: locus YAL013W, strain DEP1, active compounds read low 1.01 | locus YAL021C, strain ccr4, active compounds read low 1.01 | locus YAL026C, strain drs2, active compounds read low 0.978 | locus YAL030W, strain snc1, active compounds read low 0.99 | locus YBL061C, strain skt5, active compounds read low 0.99 | locus YBR009C, strain hhf1, active compounds read low 0.979 | locus YBR021W, strain FUR4, active compounds read low 1.02 | locus YBR023C, strain chs3, active compounds read low 0.984 | locus YBR171W, strain sec66, active compounds read low 0.999 | locus YBR229C, strain ROT2, active compounds read low 1.01 | locus YBR231C, strain swc5, active compounds read low 0.998 | locus YBR279W, strain paf1, active compounds read low 0.998 | locus YCL011C, strain gbp2, active compounds read low 0.968 | locus YCL016C, strain dcc1, active compounds read low 1 | locus YCL029C, strain bik1, active compounds read low 0.988 | locus YCL061C, strain MRC1, active compounds read low 1 | locus YCL069W, strain vba3, active compounds read low 0.979 | locus YCR088W, strain abp1, active compounds read low 0.99 | locus YDL005C, strain med2, active compounds read low 0.984 | locus YDL035C, strain GPR1, active compounds read low 1.02 | locus YDL040C, strain nat1, active compounds read low 0.995 | locus YDL074C, strain BRE1, active compounds read low 1.04 | locus YDL101C, strain DUN1, active compounds read low 1.02 | locus YDL134C, strain PPH21, active compounds read low 1 | locus YDL185W, strain tfp1, active compounds read low 0.985 | locus YDL192W, strain arf1, active compounds read low 0.988 | locus YDR001C, strain nth1, active compounds read low 0.987 | locus YDR069C, strain doa4, active compounds read low 0.993 | locus YDR101C, strain arx1, active compounds read low 0.986 | locus YDR137W, strain rgp1, active compounds read low 1.01 | locus YDR159W, strain sac3, active compounds read low 0.976 | locus YDR162C, strain NBP2, active compounds read low 1.01 | locus YDR195W, strain ref2 0.982 | locus YDR297W, strain sur2, active compounds read low 0.993 | locus YDR318W, strain mcm21, active compounds read low 0.992 | locus YDR334W, strain swr1, active compounds read low 0.979 | locus YDR335W, strain msn5, active compounds read low 1 | locus YDR388W, active compounds read low 0.97 | locus YDR392W, strain spt3, active compounds read low 0.891 | locus YDR502C, strain sam2, active compounds read low 0.98 | locus YEL003W, strain gim4, active compounds read low 0.969 | locus YEL037C, strain rad23, active compounds read low 0.972 | locus YEL061C, strain CIN8 (second series), active compounds read low 0.977 | locus YEL061C, strain CIN8, active compounds read low 1.01 | locus YER015W, strain faa2, active compounds read low 1 | locus YER016W, strain bim1, active compounds read low 0.997 | locus YER110C, active compounds read low 0.986 | locus YER111C, strain swi4, active compounds read low 0.967 | locus YER155C, strain BEM2 (second series), active compounds read low 1.01 | locus YER155C, strain BEM2, active compounds read low 1.01 | locus YER167W, strain BCK2, active compounds read low 1 | locus YFR010W, strain ubp6, active compounds read low 0.983 | locus YGL078C, strain dbp3, active compounds read low 0.974 | locus YGL086W, strain mad1, active compounds read low 1 | locus YGL167C, strain pmr1, active compounds read low 0.969 | locus YGL173C, strain kem1, active compounds read low 0.99 | locus YGL227W, strain vid30, active compounds read low 0.97 | locus YGL240W, strain doc1, active compounds read low 0.993 | locus YGL248W, strain PDE1, active compounds read low 1.03 | locus YGL253W, strain hxk2, active compounds read low 0.991 | locus YGR135W, strain pre9, active compounds read low 0.979 | locus YGR229C, strain SMI1, active compounds read low 1.01 | locus YGR252W, strain gcn5, active compounds read low 0.954 | locus YHR013C, strain ard1, active compounds read low 0.946 | locus YHR027C, strain rpn1, active compounds read low 1.01 | locus YHR030C, strain SLT2, active compounds read low 1.01 | locus YHR079C, strain IRE1 (second series), active compounds read low 0.992 | locus YHR094C, strain hxt1, active compounds read low 0.984 | locus YHR129C, strain ARP1, active compounds read low 1.01 | locus YHR142W, strain chs7, active compounds read low 1.02 | locus YHR200W, strain rpn10, active compounds read low 0.994 | locus YIL066C, strain RNR3, active compounds read low 1.03 | locus YIL073C, strain SPO22, active compounds read low 0.979 | locus YIL125W, strain kgd1, active compounds read low 0.981 | locus YIR030C, strain dcg1, active compounds read low 0.998 | locus YJL092W, strain hpr5, active compounds read low 0.99 | locus YJL095W, strain BCK1 (second series), active compounds read low 1.01 | locus YJL095W, strain BCK1, active compounds read low 1.03 | locus YJL115W, strain asf1, active compounds read low 0.98 | locus YJL129C, strain trk1, active compounds read low 1 | locus YJL134W, strain LCB3, active compounds read low 1.01 | locus YJL154C, strain vps35, active compounds read low 0.978 | locus YJL164C, strain tpk1, active compounds read low 1.02 | locus YJL166W, strain qcr8, active compounds read low 1.01 | locus YJL168C, strain set2, active compounds read low 0.986 | locus YJL187C, strain SWE1 (second series), active compounds read low 1.03
